# Data from the supplement of paper PMC10338343.
# ± gives the standard deviation.
# Test system: MILI (PIWIL2) piRISC loaded with L1MC piRNA (26 nt)
# Assay: pre-steady-state target cleavage rate (min^-1); guide: L1MC piRNA 5'p-UAACUAAAUACUAUGCAAGCUGUAGG; MIWI and MILI are mouse PIWI proteins and EfPiwi is from a freshwater sponge; tags in brackets are library labels; higher = faster piRNA-guided slicing of the target
# Settings: auxiliary factor: 500 nM mouse GTSF1
# Summary of the method: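 Cleave-'n-Seq reactions paired 0.1 nM transcribed, DNA-blocked target RNA library with 1 nM active affinity-purified piRISC holding one synthetic guide, plus or minus 500 nM GTSF1 partner protein, in HEPES–potassium acetate buffer at 33 °C for 0–8 or 0–960 min. After sequencing of uncleaved targets and normalisation to depth and weakly complementary targets, the pre-steady-state cleavage rate was taken from a burst-and-steady-state fit. Three trials were pooled, and k3 was capped at 0.0001 min^-1.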
row,Sequence,pre-steady-state target cleavage rate
1,UCCUCCUACAGCAUGCAUAGUAAUUAGUUA,0.251 ± 0.024
2,UCCUGGAUCAGCUUCGAUAGUAUUUAGUUA,0.233 ± 0.018
3,UCCUGGAACACCUUGCAUAGUAUUUAGUUA,0.234 ± 0.026
4,UCCUGGAACAGCUUGCAUUGUAUUUAGUUA,0.18 ± 0.014
5,UCCUGGUACAGCUUGCAUAGUAUUUAGUA,0.226 ± 0.031
6,UCCUGGAACAGCUCGCAUAGUAUUUAGUUA,0.256 ± 0.012
7,UCCUGGAUCAGCUUGCAUAGUAUGUUAGUUA,0.199 ± 0.017
8,UCCUCCGUACAGCUUGCAUAGUAUUUAGUUA,0.272 ± 0.014
9,UCCUGGAUGUGCCUGCAUAGUAUUUAGUUA,0.0999 ± 0.015
10,UCCUGGAUGAGCAUGCAUAGUAUUUAGUAA,0.21 ± 0.024
11,UCCUGGUACAGCUUGCUUAGUAUAUAGUUA,0.197 ± 0.045
12,UCCUGGAUCAGCUUGCAAAGUAUUAAGUUA,0.119 ± 0.011
13,UCCUGGAUGAGCUUGCAUAGUAUUUAGUUU [g2:g21:cont:t1U],0.226 ± 0.011
14,UCCUCCAACAGCUUGGAUAGUAUUUAGUUA,0.269 ± 0.0097
15,UCCUGGUACAGCAUGCAUAGUAUAUAGUUA,0.241 ± 0.038
16,UCCUGGUACAGCUCUGCAUAGUAUUUAGUUA,0.243 ± 0.018
17,UCCUCCUUCAGGUUGCAUAGUAUUUAGUUA,0.239 ± 0.013
18,UCCUGGAUGUCGUGUGCAUAGUAUUUAGUUA,0.102 ± 0.015
19,UCCUGGAACCGCUUGCAUAGUAUUUAGUUA,0.265 ± 0.015
20,UCCUCCUACUGCUAGCAUAGUAUUUAGUUA,0.232 ± 0.015

row,Sequence,pre-steady-state target cleavage rate
1,UCCUGGUAACAGCUUGCAUAGUAUUUAGUUA,0.244 ± 0.02
2,UCCUGCUACAGCUUGGCAUAGUAUUUAGUUA,0.307 ± 0.051
3,UCCUCCUACUGCUUGCAUAGUAUUUUGUUA,0.0977 ± 0.016
4,UCCUCCUACAGCUUGCAUUGUAAUUAGUUA,0.166 ± 0.013
5,UCCUGGUACAGCUUGCAUAGUAUUUAGUUC [g2:g24:cont:t1C],0.3 ± 0.016
6,UCCUGGAUGUGCUUGCACAGUAUUUAGUUA,0.13 ± 0.01
7,UCCUGGAUCAGCUUGCAAACUAUUUAGUUA,0.0267 ± 0.0067
8,UCCUCCUACAGCCUUGCAUAGUAUUUAGUUA,0.262 ± 0.019
9,UCCUGGAUGAGCUUGCAUUGUAUUUAGUAA,0.127 ± 0.021
10,UCCUGGUUCAGCUUGCAUAGUAUAUAGUUA,0.198 ± 0.034
11,UCCUCCUACAGCUUGGAUAGUAUUAAGUUA,0.134 ± 0.017
12,UCCUGCUACAGGAAGCAUAGUAUUUAGUAA,0.254 ± 0.024
13,UCCUGCUACAGCUUGCAUAGUACUUAGUUA,0.233 ± 0.026
14,UCCUGGAUCACGAUGCAUAGUAUUUAGUUA,0.134 ± 0.013
15,UCCUGGAACAGCAUGCUUAGUAUUUAGUUA,0.217 ± 0.019
16,UCCUCGUACAGCUAGCAUAGUAUUUAGUUA,0.281 ± 0.012
17,UCCUGCUACAGCUUGGAUAGUAUUUAGUUA,0.296 ± 0.017
18,UCCUGGAACAGCUUGCAUAGUAUUUAGUCA,0.224 ± 0.024
19,UCCUGGUACAGCCUUGCAUAGUAUUUAGUUA,0.198 ± 0.02
20,UCCUGCUACAGCUUGCAUAGUAUUUACGUUA,0.21 ± 0.023

# Same assay, conditions: auxiliary factor: none (no GTSF1)
row,Sequence,pre-steady-state target cleavage rate
1,UCCUCCUACAGCAUGCAUAGUAAUUAGUUA,0.00544 ± 0.0019
2,UCCUGGAUCAGCUUCGAUAGUAUUUAGUUA,0.0034 ± 0.0021
3,UCCUGGAACACCUUGCAUAGUAUUUAGUUA,0.00811 ± 0.0025
4,UCCUGGAACAGCUUGCAUUGUAUUUAGUUA,0.00894 ± 0.0026
5,UCCUGGUACAGCUUGCAUAGUAUUUAGUA,0.00521 ± 0.003
6,UCCUGGAACAGCUCGCAUAGUAUUUAGUUA,0.00773 ± 0.0031
7,UCCUGGAUCAGCUUGCAUAGUAUGUUAGUUA,0.00633 ± 0.0025
8,UCCUCCGUACAGCUUGCAUAGUAUUUAGUUA,0.0094 ± 0.0023
9,UCCUGGAUGUGCCUGCAUAGUAUUUAGUUA,0.00951 ± 0.003
10,UCCUGGAUGAGCAUGCAUAGUAUUUAGUAA,0.00494 ± 0.0024
11,UCCUGGUACAGCUUGCUUAGUAUAUAGUUA,0.00855 ± 0.0026
12,UCCUGGAUCAGCUUGCAAAGUAUUAAGUUA,0.00698 ± 0.0025
13,UCCUGGAUGAGCUUGCAUAGUAUUUAGUUU [g2:g21:cont:t1U],0.0146 ± 0.0035
14,UCCUCCAACAGCUUGGAUAGUAUUUAGUUA,0.00646 ± 0.0021
15,UCCUGGUACAGCAUGCAUAGUAUAUAGUUA,0.00583 ± 0.0028
16,UCCUGGUACAGCUCUGCAUAGUAUUUAGUUA,0.00792 ± 0.0029
17,UCCUCCUUCAGGUUGCAUAGUAUUUAGUUA,0.0102 ± 0.002
18,UCCUGGAUGUCGUGUGCAUAGUAUUUAGUUA,0.00602 ± 0.0035
19,UCCUGGAACCGCUUGCAUAGUAUUUAGUUA,0.0108 ± 0.002
20,UCCUCCUACUGCUAGCAUAGUAUUUAGUUA,0.006 ± 0.0021

row,Sequence,pre-steady-state target cleavage rate
1,UCCUGGUAACAGCUUGCAUAGUAUUUAGUUA,0.016 ± 0.0044
2,UCCUGCUACAGCUUGGCAUAGUAUUUAGUUA,0.00405 ± 0.0027
3,UCCUCCUACUGCUUGCAUAGUAUUUUGUUA,0.00448 ± 0.0018
4,UCCUCCUACAGCUUGCAUUGUAAUUAGUUA,0.00423 ± 0.0019
5,UCCUGGUACAGCUUGCAUAGUAUUUAGUUC [g2:g24:cont:t1C],0.0117 ± 0.0049
6,UCCUGGAUGUGCUUGCACAGUAUUUAGUUA,0.00631 ± 0.0022
7,UCCUGGAUCAGCUUGCAAACUAUUUAGUUA,0.00375 ± 0.0019
8,UCCUCCUACAGCCUUGCAUAGUAUUUAGUUA,0.0101 ± 0.0026
9,UCCUGGAUGAGCUUGCAUUGUAUUUAGUAA,0.00311 ± 0.0025
10,UCCUGGUUCAGCUUGCAUAGUAUAUAGUUA,0.0112 ± 0.0032
11,UCCUCCUACAGCUUGGAUAGUAUUAAGUUA,0.00275 ± 0.0027
12,UCCUGCUACAGGAAGCAUAGUAUUUAGUAA,0.00762 ± 0.0022
13,UCCUGCUACAGCUUGCAUAGUACUUAGUUA,0.00719 ± 0.0026
14,UCCUGGAUCACGAUGCAUAGUAUUUAGUUA,0.00516 ± 0.0028
15,UCCUGGAACAGCAUGCUUAGUAUUUAGUUA,0.005 ± 0.0026
16,UCCUCGUACAGCUAGCAUAGUAUUUAGUUA,0.00766 ± 0.0022
17,UCCUGCUACAGCUUGGAUAGUAUUUAGUUA,0.0119 ± 0.0026
18,UCCUGGAACAGCUUGCAUAGUAUUUAGUCA,0.00732 ± 0.0022
19,UCCUGGUACAGCCUUGCAUAGUAUUUAGUUA,0.0147 ± 0.0051
20,UCCUGCUACAGCUUGCAUAGUAUUUACGUUA,0.00615 ± 0.0025
